hNpr1 antagonist: antagonists of human natriuretic peptide receptor Npr1; AID 1347048; Potency, µM (top dose mostly 46.3 µM), actives largely listed as inhibitors; hit rate 1.6% among 76,000; P16066; HEK293 hNpr1 GloSensor cGMP, ANP-stimulated luminescence; calls by dose curve; further: nearly all actives have a fitted effect of over 60% in size
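HEK293 cells stably expressing human Npr1 and cGMP GloSensor pGS-40F, loaded 2 h with 2% GloSensor reagent, given compound 30 min at room temperature. Luminescence read before and 20 min after 0.1 nM hNppA.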
HEK cytotox: HEK 293 cell cytotoxicity; Potency, µM (series often up to 115 µM), hits mostly inhibitors; hit rate 6.6% among 94,000; HEK 293 viability, ATP luminescence (CellTiter-Glo), 48-72 h; further: nearly all actives have a fitted effect of over 60% in size
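Luminescence from cellular ATP, measured with CellTiter-Glo, indicates HEK 293 viability. Cells plated at 250 cells/well are treated with compound for 48 or 72 hr at 37 degree Celsius before reagent addition.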
Luciferase inh: Photinus pyralis luciferase inhibition. P08659. purified P. pyralis luciferase, luminescence, biochemical. Potency, µM (highest dose often 115 µM), actives largely listed as inhibitors. hit rate 2.5% among 76,000. AID 1347043; further: nearly all actives have a fitted effect of over 65% in size
Target sequence (P08659 whole entry, looked up): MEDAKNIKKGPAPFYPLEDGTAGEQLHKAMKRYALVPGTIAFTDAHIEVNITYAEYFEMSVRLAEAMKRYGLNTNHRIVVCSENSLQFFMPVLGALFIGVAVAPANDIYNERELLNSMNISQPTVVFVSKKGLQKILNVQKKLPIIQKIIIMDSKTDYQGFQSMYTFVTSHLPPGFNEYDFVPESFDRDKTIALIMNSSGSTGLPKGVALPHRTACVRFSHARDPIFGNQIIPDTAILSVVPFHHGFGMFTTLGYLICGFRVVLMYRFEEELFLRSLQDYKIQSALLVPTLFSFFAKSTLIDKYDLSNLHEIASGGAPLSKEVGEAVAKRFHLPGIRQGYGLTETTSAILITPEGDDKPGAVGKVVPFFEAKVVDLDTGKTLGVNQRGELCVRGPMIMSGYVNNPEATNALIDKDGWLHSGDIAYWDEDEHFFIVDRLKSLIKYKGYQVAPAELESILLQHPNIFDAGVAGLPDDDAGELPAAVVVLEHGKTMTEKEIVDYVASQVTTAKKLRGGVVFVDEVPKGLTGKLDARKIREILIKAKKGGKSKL
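Luminescence read by CCD imager after adding enzyme (10nM final) to wells holding compound, titrated in qHTS. Substrates 10uM each D-luciferin and ATP; buffer 50mM Tris acetate pH 7.5, 10mM Mg acetate, Tween-20, BSA.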
NIH3T3 tox: NIH 3T3 cell cytotoxicity. NIH 3T3 viability, CellTiter-Glo ATP luminescence, 48-72 h. Potency, µM (highest dose often 96.7 µM), actives largely listed as inhibitors. hit rate 4.3% among 94,000; further: nearly all actives have a fitted effect of over 55% in size
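ATP-dependent luminescence (CellTiter-Glo) served as the viability signal for NIH 3T3 cells treated with compound for 48 or 72 hr at 37 °C.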
A number is an active result; - = inactive; ? = inconclusive; . = not tested or not shown; ! = not active in a repeat. This is a sample that favours compounds with a hit; in the whole collection about 11% have one here. Unless noted, the call rests on the fitted dose curve; in most records, active means well fitted curve in the direction sought with a large enough effect; inconclusive means small, poorly fitted or top-dose-only effect, or another doubt; inactive means no such curve, though single readings can be large; an effect the other way counts as inactive or inconclusive.

SMILES | hNpr1 antagonist | HEK cytotox | Luciferase inh | NIH3T3 tox
COCC1CN(C)CC12CCN(Cc1ccc(F)c(Cl)c1)CC2 (centres undefined) | - | ? | - | ?
N#Cc1cccc(-c2c(C(=O)NCc3cccc(C(F)(F)F)c3)nc3sccn23)c1 | . | 35µM | . | ?
Cc1ccccc1C(=O)N1CCC2(C1)C(=O)N(CCc1ccccc1)c1ccccc12 (centres undefined) | - | 40µM! | - | ?
Cc1csc(NC(=O)c2nc3c(o2)CCN(CC2CC2)CC3)n1 | - | - | 17.8µM | ?
CCn1ccc(C(=O)N2CC(N(C)Cc3cccnc3)C2)n1 | . | - | . | -
O=C(Nc1ccccc1)N[C@H]1CO[C@H]2[C@@H]1OC[C@H]2OC(=O)Nc1ccccc1 | - | ? | 45µM | -
Cc1nn2c(c1-c1ccccc1C(C)C)N(Cc1ccc(F)cc1)CCC2 | - | 50.1µM | - | 28.2µM
COc1c(F)cc(CN2CCCC3(CCNC3)C2)cc1F (centres undefined) | - | ? | - | ?
CCc1nc(-c2c(-c3ccccc3)ncn2CCc2ccncc2)c(C)[nH]1 | - | - | - | -
CNC(=O)c1cc(C)nc2onc(C3CCCN(C(=O)C4CCCCC4)C3)c12 (centres undefined) | . | - | . | -
COc1ccc(Cn2ccn3nc4c(c3c2=O)CCCC4)cc1F | - | 39.8µM | - | ?
CN(Cc1cccnc1)C1CN(C(=O)c2cnn(C)c2)C1 | - | - | 28µM | -
COc1ccc(-c2ccc(C(=O)NCc3cccc(F)c3)cc2)nn1 | . | ? | . | -
O=C(NCc1cccc(F)c1)C1CCCN(c2nccc(Nc3ccccc3F)n2)C1 (centres undefined) | . | ? | . | 28µM
COc1ccccc1CNC(=O)CNC(=O)c1cccc(-c2ccc(C(F)(F)F)cc2)c1 | . | 35µM | . | ?
CC1(NC(=O)C2CC2)CN(Cc2nc(-c3cccc(N4CCOCC4)c3)cs2)C1 | - | ? | 39.8µM | -
CN1CCN(C(CN)C2CCCCC2)CC1 (centres undefined) | . | ? | . | 44.7µM
O=C(NCc1ccc(Cl)cc1)c1ccc2nnc(Cc3ccc(Cl)cc3)n2c1 | . | 44.7µM | . | 31.6µM
Cc1c(-c2cn(C)c(=O)n3cc(COc4ccc(Cl)cc4)nc23)cnn1C | - | ? | ? | ?
COCc1ccc(C(=O)N2CCCC(CCc3cccc(OC)c3)C2)o1 (centres undefined) | - | 79µM | - | ?
CCCCNC(=O)c1cccc(CN2C(=O)CC(c3ccccc3C)C(C(=O)OCC)=C2C)c1 (centres undefined) | - | ? | - | ?
CC1(C(=O)NCc2cccc(F)c2)COCc2cnc(Nc3ccccc3)nc21 (centres undefined) | - | 89µM | - | ?
O=C(c1cc(C2CC2)nc2c1c(C1CCCN1)nn2-c1ccccc1)N1CCC(F)CC1 (centres undefined) | . | ? | . | 32µM
COc1cccc(NC(=O)C2(C)COCc3cnc(Nc4ccccc4)nc32)c1 (centres undefined) | - | 100µM | - | 79µM
COc1ccc(-n2nc(C3CCN(Cc4cccn4C)CC3)[nH]c2=O)cc1 | - | 40µM | - | ?
SMILES | hNpr1 antagonist | HEK cytotox | Luciferase inh | NIH3T3 tox
CN1CCCCC1C(=O)NCc1cccnc1Oc1cccc(C(F)(F)F)c1 (centres undefined) | - | - | - | -
Cc1cc(OCCN(C)C)c(C)c2c1CC[C@@H]([C@H](C)C(=O)NCc1ccccc1)C2 | - | 50µM | - | 56µM
O=C(C1CCCN1C(=O)c1ccc(F)cc1)N1CCC(c2ccccc2)CC1 (centres undefined) | . | ? | . | -
CC(C)(C)C(=O)Nc1cc(-c2ccccn2)nn1-c1ccccc1 | . | ? | . | -
Cc1nc(N2CCN(C(=O)Cc3ccc(Cl)cc3)CC2)cc(C(F)(F)F)n1 | - | - | - | ?
Cc1noc(C)c1-c1cc(-c2cccnc2)cn2cncc12 | - | ? | - | ?
O=C(NC1CCCN(c2ccc3nnc(-c4ccccc4)n3n2)C1)c1ccc(Cl)nc1 (centres undefined) | . | 28µM | . | ?
O=[N+]([O-])c1cccc(-c2noc([C@@H]3C[C@@H](O)CN3CC3CCCCC3)n2)c1 | - | 63µM | - | ?

Source: PubChem BioAssay
